{"source": "PubChem BioAssay AID485364", "about": "(National Center for Advancing Translational Sciences (NCATS), 2010)", "note": "Where “and” joins values, the source holds several entries; their conditions need not be identical. Equal values may be shown once. The whole screen tested about 360,000 compounds, of which about 11,000 (3.1%) were called active. Inconclusive results (about 4%) are left out. The sample holds actives, similar compounds and a random draw of the others, so the mix is not that of the screen. Values without a mark were called inactive. Calls follow the shape of the dose curve; as a rule, active = well fitted inhibition curve with a large enough effect; inconclusive = small, poorly fitted or top-dose-only effect; inactive = no such curve, though single readings can be large or run the other way. % is scaled to controls: 0 for no effect and ±100 for the full control effect; potency is read from the fitted curve at half-maximal effect.", "data": [{"target": "Schistosoma mansoni thioredoxin glutathione reductase (TGR) (UniProt Q962Y6)", "experiment": "qHTS Assay for the Inhibitors of Schistosoma Mansoni Peroxiredoxins; also: nearly all actives have a fitted effect of over 60% in size", "conditions": "purified TGR, DTNB reduction, TNB absorbance 405 nm; series mostly up to 114 µM; activity change, negative = inhibition: at the top concentration", "method_in_brief": "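Kinetic colorimetric format: TGR-catalysed, NADPH-driven DTNB reduction monitored via TNB absorbance. Enzyme dispensed at 20 nM; compound exposure 15 min at room temperature before reaction start.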", "units": {"activity change, negative = inhibition": "%"}, "values": [{"smiles": "Cn1c(COc2ccccc2C(C)(C)C)nc2ccccc21", "activity change, negative = inhibition": -12.6}, {"smiles": "Cn1cc(S(=O)(=O)N2CCC(Cc3ccccc3)CC2)c(=O)n(C)c1=O", "activity change, negative = inhibition": -22.8}, {"smiles": "CCOC(=O)c1c(NC(=O)/C=C/c2ccc(OC)cc2)sc2c1CCC(C)C2", "note": "(stereo not given)", "activity change, negative = inhibition": 2.9}, {"smiles": "NC(=O)C1CCN(C2OC(=O)c3ccccc32)CC1", "note": "(stereo not given)", "activity change, negative = inhibition": -33.1}, {"smiles": "CCOc1ccc(CNC(=O)c2ccc(CS(=O)c3ccccc3)o2)cc1", "note": "(stereo not given)", "activity change, negative = inhibition": 0.329}, {"smiles": "O=C1CC(c2ccccc2)C(=O)N1c1cccc(O)c1", "note": "(stereo not given)", "activity change, negative = inhibition": -8.38}, {"smiles": "CCn1cc(C(=O)NCc2ccccc2)c(=O)c2cc(S(=O)(=O)N3CCCCC3)ccc21", "activity change, negative = inhibition": 1.07}, {"smiles": "O=C(c1ccco1)N1CCN(C(=O)c2ccc(COc3ccc(F)cc3)o2)CC1", "Potency": "44.7 µM (active)"}, {"smiles": "Cc1cc(C)cc(NC(=O)Cc2csc(C)n2)c1", "activity change, negative = inhibition": 8.94}, {"smiles": "COc1ccc(C(CNC(=O)c2ccc(S(=O)(=O)Nc3ccccc3F)cc2)N(C)C)cc1", "note": "(stereo not given)", "activity change, negative = inhibition": 0}, {"smiles": "Cc1cccc(N(C)C(=O)CS(=O)(=O)c2cccc3nsnc23)c1", "activity change, negative = inhibition": 5.42}, {"smiles": "O=C1c2ccccc2-c2ncnc3c(N4CCOCC4)cc(N4CCOCC4)c1c23", "activity change, negative = inhibition": 0.658}, {"smiles": "Cc1cccc(N(Cc2ccccc2)C(=O)c2ccccc2F)c1", "activity change, negative = inhibition": -1.12}, {"smiles": "Cc1ccc(NC(=O)CSc2nnc3[nH]c(=O)cc(C)n23)cc1Cl", "activity change, negative = inhibition": 8.4}, {"smiles": "Cc1n[nH]c(=O)c2c(NC(=O)COC(=O)c3ncc(Cl)c(Cl)c3Cl)oc(C)c12", "Potency": "15.8 µM (active)"}, {"smiles": "CCN(CC(=O)Nc1cccc(S(N)(=O)=O)c1)Cc1nc2ccccc2c(=O)[nH]1", "activity change, negative = inhibition": 2.33}, {"smiles": "Cc1cnc(C(=O)OCC(=O)Nc2ccc(Cl)cc2Cl)cn1", "activity change, negative = inhibition": 3.82}, {"smiles": "CCc1ccc(NC(=O)CSc2nc3c([nH]c4ccccc43)c(=O)n2-c2cccc(OC)c2)cc1", "activity change, negative = inhibition": 7.94}, {"smiles": "CCOC(=O)c1c(C(C#N)C#N)cc(C)nc1C", "activity change, negative = inhibition": 2.77}, {"smiles": "COCCn1c(SCC(=O)c2cc(C)ccc2C)nc2cc(C(=O)NC3CCCC3)ccc2c1=O", "activity change, negative = inhibition": -1.98}, {"smiles": "O=Cc1c(Nc2ccccc2Cl)nc2ccccn2c1=O", "Potency": "10 µM (active)"}, {"smiles": "Cc1[nH]n(C)c(=O)c1C(=O)c1c(-c2c(Cl)cccc2Cl)noc1C", "Potency": "25.1 µM (active)"}, {"smiles": "O=C(CSc1nc(-c2ccco2)cc(C(F)(F)F)n1)N1CCc2ccccc2C1", "Potency": "11.2 µM (active)"}, {"smiles": "COC(=O)c1ccccc1NC(=O)C(Cc1ccccc1)N1Cc2ccccc2C1=O", "note": "(stereo not given)", "activity change, negative = inhibition": -0.352}, {"smiles": "Cc1cc(C)nc(NS(=O)(=O)c2ccc(NC(=O)c3cc(=O)c4ccc(C)c(C)c4o3)cc2)n1", "activity change, negative = inhibition": 8.3}, {"smiles": "CCc1nn(CC(=O)Nc2cc(C)cc(C)c2)c(=O)c2cc3sccc3n12", "activity change, negative = inhibition": -2.35}, {"smiles": "Cc1nc2ccccn2c(=O)c1NC(=O)c1c(F)cccc1F", "activity change, negative = inhibition": 2.55}, {"smiles": "O=C(NC1CCCCC1)c1ccc(Cn2c(SCc3ccccc3)nc3cccnc32)cc1", "activity change, negative = inhibition": 3.32}, {"smiles": "CCOc1cc(-c2nnc(SCC(=O)NC3CCCC3)nc2-c2ccc(OC)c(OCC)c2)ccc1OC", "activity change, negative = inhibition": -5.17}, {"smiles": "O=S(=O)(Nc1ncccn1)c1ccc(NS(=O)(=O)c2cccc(Cl)c2Cl)cc1", "activity change, negative = inhibition": 1.1}, {"smiles": "CC1=C(c2ccc(Cl)cc2)S(=O)(=O)N=C1N1CCN(c2cc(C)ccc2C)CC1", "activity change, negative = inhibition": -2.39}, {"smiles": "Cc1cccc(CC(=O)N2CC(=O)Nc3ccc(F)cc3C2c2ccccc2)c1", "note": "(stereo not given)", "activity change, negative = inhibition": -2.49}, {"smiles": "COc1ccc(C2CC(c3cccs3)=NN2c2nc(C)c(C(C)=O)s2)cc1OC", "note": "(stereo not given)", "activity change, negative = inhibition": 0.274}, {"smiles": "COc1ccc(S(=O)(=O)NC(CC(=O)NCc2ccccc2OC)c2ccco2)cc1", "note": "(stereo not given)", "activity change, negative = inhibition": -21.5}, {"smiles": "CCOc1ccc(NCCC(=O)c2ccc3c(c2)OCO3)cc1", "Potency": "1.41 µM (active)"}, {"smiles": "COc1ccccc1-c1cc2nc(C)c(CCC(=O)O)c(C)n2n1", "activity change, negative = inhibition": -1.61}, {"smiles": "COc1cc2[nH]c(=O)n(Cc3ccc(C(=O)NCc4ccc(C)cc4)cc3)c(=O)c2cc1OC", "activity change, negative = inhibition": 1.94}, {"smiles": "COc1cc([N+](=O)[O-])ccc1NC(=O)COC(=O)CCOc1ccc(C)cc1", "Potency": "35.5 µM (active)"}, {"smiles": "CCn1c(SCC(=O)NCc2ccco2)nnc1-c1ccc(N)cc1", "activity change, negative = inhibition": 0.665}, {"smiles": "Fc1ccccc1/C=C1\\CCCC2=C1Nc1ncnn1C2c1ccccc1F", "note": "(stereo not given)", "Potency": "1.26 µM (active)"}, {"smiles": "CCCCc1nn2c(=O)cc(COC(=O)c3cccc(NC(=O)COc4ccccc4)c3)nc2s1", "activity change, negative = inhibition": -9.99}, {"smiles": "O=C(COc1ccc(Cl)cc1)Nc1ccccc1OCc1cc(=O)n2ccccc2n1", "activity change, negative = inhibition": 2.3}, {"smiles": "Cc1noc(C)c1C(=O)NCC1COc2ccccc2O1", "note": "(stereo not given)", "activity change, negative = inhibition": 14.9}, {"smiles": "O=C(/C=C/c1ccc([N+](=O)[O-])o1)NNC(=O)c1ccc(F)cc1", "Potency": "11.2 µM (active)"}, {"smiles": "O=S(=O)(NC1CC1)c1ccc(F)c(F)c1", "activity change, negative = inhibition": 6.35}, {"smiles": "Cc1ccc(CNC(=O)c2ccc(CS(=O)Cc3cccc(Cl)c3)o2)cc1", "note": "(stereo not given)", "Potency": "35.5 µM (active) and 25.1 µM (active)"}, {"smiles": "O=C(Nc1ccc(S(=O)(=O)Nc2ncccn2)cc1)c1cncc(Br)c1", "activity change, negative = inhibition": 3.58}, {"smiles": "O=C(O)CCC(=O)N(Cc1ccccc1)Cc1ccccc1", "activity change, negative = inhibition": -7.7}, {"smiles": "Cc1ccc2nc(SCC(=O)N3CCN(c4ccccc4)CC3)nc(=O)n2c1", "Potency": "50.1 µM (active)"}, {"smiles": "COC(=O)C1=NN(c2ccccc2)C2C(=O)N(c3ccccc3OC)C(=O)C12", "note": "(stereo not given)", "activity change, negative = inhibition": 2.8}, {"smiles": "CCCCc1nn2c(=O)cc(COC(=O)c3ccccc3NC(=O)C(C)(C)C)nc2s1", "activity change, negative = inhibition": 0.0611}, {"smiles": "CSc1oc(-c2cccs2)nc1S(=O)(=O)c1ccc(Br)cc1", "activity change, negative = inhibition": -4.01}, {"smiles": "O=C(COC(=O)c1cccs1)NCc1cccs1", "activity change, negative = inhibition": 0.591}, {"smiles": "Cc1cc(C)n2nc(SCC(=O)NC(=O)NCc3ccco3)nc2n1", "activity change, negative = inhibition": -35.8}, {"smiles": "CN(Cc1ccccc1)c1ccc(-c2nc(-c3ccccc3)no2)cc1[N+](=O)[O-]", "activity change, negative = inhibition": 2.45}, {"smiles": "CCOC(=O)c1ccc(NC(=O)CC2C(=O)N(c3cccc(OC)c3)C(=O)N2C2CCCCC2)cc1", "note": "(stereo not given)", "activity change, negative = inhibition": 6.04}, {"smiles": "C=CCN(CC=C)CCOc1ccccc1[N+](=O)[O-]", "activity change, negative = inhibition": -4.88}, {"smiles": "O=C(Nc1ccc(Sc2ccc(Br)cc2)cc1)c1ccco1", "activity change, negative = inhibition": 7.73}, {"smiles": "COCCNC(=O)c1ccc2c(c1)N(Cc1cccc(Cl)c1)C(=O)c1ccccc1S2(=O)=O", "activity change, negative = inhibition": 6.01}, {"smiles": "Cc1nccn1CCCNC(=O)CC1C(=O)NCCN1Cc1ccc(Cl)c(F)c1", "note": "(stereo not given)", "activity change, negative = inhibition": -32.5}, {"smiles": "CCn1c2ccccc2c2cc(CN3CCN(Cc4cccc(Cl)c4)CC3)ccc21", "activity change, negative = inhibition": -1.51}, {"smiles": "Cc1ccccc1OCc1nc2c3cnn(-c4ccccc4F)c3ncn2n1", "activity change, negative = inhibition": 0.293}, {"smiles": "O=C(CCSCc1ccccc1F)N1CCN(c2ccc(Cl)cc2)CC1", "activity change, negative = inhibition": 1.71}, {"smiles": "CC(CCCc1ccccc1)NC(=O)c1nn(-c2ccc(Cl)cc2)nc1CO", "note": "(stereo not given)", "activity change, negative = inhibition": -0.0745}, {"smiles": "CC1CCN(S(=O)(=O)c2ccc3c(c2)N(CC(=O)NCc2ccccc2Cl)C(=O)CO3)CC1", "activity change, negative = inhibition": 4.2}]}]}
